# Screening results deposited in PubChem BioAssay by The Scripps Research Institute Molecular Screening Center.
# Compounds with a hit are over-represented: about 2.3% of the library has one in this group of screens.
# M1 antag – human M1 muscarinic receptor antagonists, primary screen, CHO-K1 cells, Fluo-8 calcium fluorescence, 1536-well | Muscarinic acetylcholine receptor M1 (Homo sapiens), P11229 | CHO-K1 hM1, ACh EC80 antagonist | inhibition, % at 3 µM | 360,000 compounds, 1.3% hits | AID 588852, 2011;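 active means percent inhibition above its own plate's cutoff, namely the mean of that plate's compound wells plus 3 SD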;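 further: peak over basal fluorescence ratio during 140 s after agonist addition; 0% = ACh EC80 plus DMSO and 100% = DMSO alone without agonist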
# Target sequence (P11229 whole entry, looked up): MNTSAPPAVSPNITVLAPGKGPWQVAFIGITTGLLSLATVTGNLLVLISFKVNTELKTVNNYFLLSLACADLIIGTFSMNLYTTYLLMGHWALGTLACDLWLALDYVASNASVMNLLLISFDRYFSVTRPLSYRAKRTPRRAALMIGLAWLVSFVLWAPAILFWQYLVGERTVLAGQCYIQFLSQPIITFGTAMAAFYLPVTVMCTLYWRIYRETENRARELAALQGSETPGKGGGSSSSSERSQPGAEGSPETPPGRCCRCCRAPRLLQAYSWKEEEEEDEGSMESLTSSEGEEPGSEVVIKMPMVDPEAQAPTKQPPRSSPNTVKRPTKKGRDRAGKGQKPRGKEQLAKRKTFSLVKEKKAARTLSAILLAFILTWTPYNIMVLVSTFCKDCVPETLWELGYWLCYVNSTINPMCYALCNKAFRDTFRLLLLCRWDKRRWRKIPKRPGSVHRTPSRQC
# CHRM1 agonist – human M1 muscarinic receptor agonists, primary screen, Fluo-8 calcium fluorescence, CHO-K1 cells, HTS; activation, % at 3 µM; Muscarinic acetylcholine receptor M1 (Homo sapiens), P11229; CHO-K1 hM1, agonist mode; 0% DMSO, 100% acetylcholine EC100; AID 588814, 2011; 360,000 compounds, 0.33% hits;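 active means activation above the run's mean compound activation plus 3 SD, cut at about 16% in these data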;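 further: peak over basal fluorescence ratio within a 140 s kinetic read after compound addition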
# CHO-K1 Ca PAM – nonselective calcium activators in parental CHO-K1 cells, primary screen, counter-screen for M1 PAM project, cell-based, Fluo-8 calcium fluorescence, full deck, 1536-well; ATP EC20; 0% at ATP EC20, 100% at ATP max; activation, % at 3 µM; 360,000 compounds, 0.02% hits; AID 602247, 2012;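 active means activation above the run cutoff, the mean activation of all test compounds plus 3 SD, cut at about 40% in these data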;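 further: peak over basal fluorescence ratio in a 140 s read after ATP addition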
# CHRM1 PAM – human M1 muscarinic receptor positive allosteric modulators, primary screen, CHO-K1 cells, Fluo-8 calcium fluorescence, 1536-well | Muscarinic acetylcholine receptor M1 (Homo sapiens), P11229 | CHO-K1 hM1, ACh EC20; 0% = ACh EC20, 100% = maximal ACh | activation, % at 3 µM | 360,000 compounds, 0.088% hits | AID 588819, 2011; in the data active means activation above about 19%, passing the limit was not always enough
# M1 ag parental – counter-screen for M1 agonists: effect in parental CHO-K1 cells; Fluo-8 calcium fluorescence; scaled to maximal ATP response, vehicle zero; 360,000 compounds, 0.48% hits; activation, % at 3 µM; in the data active means activation above about 15%;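 further: untransfected CHO-K1 host cells lacking M1 receptor as counterscreen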
# CHO-K1 Ca antag – counter-screen for M1 antagonists: effect in parental CHO-K1 cells; ATP-induced calcium, Fluo-8 fluorescence; inhibition, % at 3 µM; 360,000 compounds, 0.6% hits; AID 602250;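 active means inhibition above a per-plate cutoff, the plate's mean sample inhibition plus 3 SD, cut at about 24% in these data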;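 further: 0% = DMSO plus EC80 ATP and 100% = DMSO alone without ATP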
# An asterisk follows results filed as active; . = no result given.
SMILES,M1 antag,CHRM1 agonist,CHO-K1 Ca PAM,CHRM1 PAM,M1 ag parental,CHO-K1 Ca antag
CC(=O)c1ccc(S(=O)(=O)N2CCN(CC(=O)Nc3ccccc3C(=O)NC3CC3)CC2)cc1,37*,0,-17,-16,3,13
Cc1ccc(OCC(=O)Nc2nnc(C3CCCO3)s2)c(Br)c1 (centres undefined),37*,-5,-15,-15,-1,6
COc1ccc(Cl)cc1NC(=O)CN(C)C(=O)C1COc2ccccc2O1 (centres undefined),-9,-3,-2,6,3,-11
CCOc1cc(C(=O)N[C@@H](C)C(=O)N2CCC3(CC2)NCCc2[nH]cnc23)cc(OCC)c1OCC,-8,-4,5,4,2,-10
Cc1ccc(S(=O)(=O)NCCC(=O)Nc2ccc(Cl)c(Cl)c2)cc1,6,-1,10,-2,6,0
CC1=C/C(=N\OS(=O)(=O)c2ccccc2)C(C)=CC1=O,32*,10,2,-11,12,37*
COc1ccc(CN(C)C(=O)c2ccc(NS(=O)(=O)c3ccc4[nH]c(=O)[nH]c4c3)cc2)c(OC)c1OC,-14,-4,10,14,0,-21
CCOc1ccccc1Nc1nnc(SCC(=O)NC2CC2)s1,-1,-2,22,5,0,-8
O=C(CN1CCN(c2ccccc2O)CC1)Nc1ccccc1C(=O)NCCc1ccccc1,29,-2,-3,-12,7,3
CCC[N+]1(CC#CCC(c2ccccc2)c2ccccc2)CCCCC1,63*,-7,4,-27,0,-7
O=C(OC1CCCC1)c1ccc(Cl)cc1Cl,-14,0,-23,11,-1,14
CCCS(=O)(=O)N1CCN(Cc2ccccc2C(F)(F)F)CC1,2,-4,-2,7,0,-4
CCCCCCNCC(=O)N1CCC(Cc2ccccc2)CC1,31*,-11,-21,-26,3,3
COc1cc(OC)cc(-c2n[nH]c(=S)n2-c2ccc3c(c2)OCCO3)c1,26*,-4,-12,-14,0,19
c1ccc(OCCOCCN2CCN(C(c3ccccc3)c3ccccc3)CC2)cc1,100*,-8,13,-23,1,-9
Cc1cc(OCC(=O)NCCN2CCOCC2)c2c(C)c(C)c(=O)oc2c1,6,-5,0,-2,1,-6
CC(C)CC(C(=O)Oc1ccc2c3c(c(=O)oc2c1)CCC3)N1C(=O)c2ccccc2C1=O (centres undefined),-12,-1,12,5,0,-7
OC(CCN1CCCC1)(c1ccccc1)C1CCCCC1 (centres undefined),97*,-8,21,-26,1,-9
CCN(CC(=O)Nc1c(F)cccc1F)C(=O)c1ccc2ncsc2c1,-7,2,14,7,7,10
CCCCc1ccc(NC(=O)CSc2nc(=O)n(CCN(CC)CC)c3c2CCC3)cc1,36*,-7,-18,-20,0,-2
CN(C)CCOc1ccc2c(c1)Sc1ccccc1CC2=O,9,10,-1,-6,4,9
NC(=O)C1CCN(C(=O)c2ccc3nc(-c4ccccc4)c(-c4ccccc4)nc3c2)CC1,2,-4,2,0,3,-8
O=C(NCCCN1CCC(Cc2ccccc2)CC1)C1CCC(=O)N1C1CCCC1 (centres undefined),13,-12,3,-10,0,2
O=[N+]([O-])c1ccc(N2CCC(O)CC2)nc1,0,1,-16,15,0,29*
CCOC(=O)[C@]12CCCC=C1N(Cc1cccc3ccccc13)C(=O)[C@H](CC(=O)N1CCN(C(=O)C3CC3)CC1)C2,.,.,-5,.,0,-2
SMILES,M1 antag,CHRM1 agonist,CHO-K1 Ca PAM,CHRM1 PAM,M1 ag parental,CHO-K1 Ca antag
Cc1ccc(N/N=C(\C#N)C(N)=S)cc1C,5,0,-2,1,16*,7
C[C@@]12C(=O)Nc3ccccc3C(=O)N1[C@H]1c3cc(Cl)ccc3OC[C@@H]1[C@@H]2c1ccccc1,33*,-5,-4,-28,0,-12
CN(CC(=O)Nc1ccc(F)cc1[N+](=O)[O-])C1CCS(=O)(=O)C1 (centres undefined),-12,-2,6,9,1,-15
CC(=O)Nc1ccc(Sc2ncccc2C(=O)Nc2ccc(F)cc2)cn1,52*,69*,-15,-24,37*,12
O=C(COc1ccc2c(-c3ccccc3)cc(=O)oc2c1)Nc1ccc(CCO)cc1,24,5,-20,-11,18*,26*
COc1cc(NC(=O)c2ccccc2)c(OC)cc1NC(=O)CN1CCCCC1,17,-3,-6,-8,0,26*
S=C(Nc1ccccc1)Nc1ccc(Cl)cn1,37*,-5,8,-13,4,-2
CCOC(=O)[C@H]1[C@H]2COc3cc(OC)ccc3[C@@H]2N2C(=O)N(c3cccc(F)c3)C(=O)[C@@]12C,3,-9,7,1,-1,-6
COc1ccc(CC(=O)Nc2nc(-c3ccc(OC)c(OC)c3)cs2)cc1OC,-5,16*,17,6,14,0
CCC[C@@H](CN1CCC[C@H]1CN1C(N)=NC[C@H]1CC(C)C)N1C[C@@H]([C@H](C)CC)N(CCCC2CCCC2)C1=N,59*,-12,-10,-31,0,6
CC(OC(=O)c1ccc(-c2ccc(O)cc2)cc1)C(=O)NC1CCCCC1C (centres undefined),-3,-4,10,-2,4,-6
O=C(Nc1ccccc1SC(=O)c1ccccc1)c1ccccc1,-3,0,6,8,3,11
COc1cccc(N2CCN(CC(=O)Nc3ccccc3C(=O)NCc3ccccc3)CC2)c1,34*,-1,6,-11,7,4
CCc1ccc(OCCCCN(C)Cc2ccccc2)cc1,33*,-8,14,-23,1,12
COc1ccc(-n2nnnc2SCC(=O)Nc2ccccc2F)cc1,0,-2,19,2,1,-15
CCOC(=O)c1c(-c2ccccc2)nnn1-c1nc(OCC)nc(N2CCCCC2)n1,3,-4,-1,-10,8,54*
COc1ccc(CCC(=O)NCCS(=O)(=O)N2CCN(c3ccccc3)CC2)cc1,-3,4,1,16,9,-4
